Entries with a potency or affinity are not part of this list.
Target: Protein S100-A4 (Homo sapiens) (UniProt P26447)
Experiment: S100A4-myosin IIA binding inhibitor potency, dose response, biochemical, fluorescence polarization, cherry-picked hits (AID 687001);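 further: 0% = DMSO neutral control wells and -100% = TFP positive control wells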
Settings: FP, S100A4/TAMRA-myosin IIA peptide binding; series mostly up to 11 µM; activity change, negative = inhibition: at the top concentration;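 active means signal-lowering compounds whose fitted half-maximal concentration is at or below twice the top tested dose in every run; inconclusive means runs disagree, flat 30 to 70% inhibition, or poor curve fit; inactive means the rest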

Sequence of Protein S100-A4 (Homo sapiens) (P26447 whole entry, looked up): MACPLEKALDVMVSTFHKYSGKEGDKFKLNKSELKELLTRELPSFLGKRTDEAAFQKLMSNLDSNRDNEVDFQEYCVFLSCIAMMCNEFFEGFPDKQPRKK

Activity change, negative = inhibition, inactive:
COc1ccc(-c2ccc3c(c2)[C@@H]2[C@@H](CCN2C(=O)NC2CCCC2)[C@H](CO)N3C)cc1 -0.853% [at 10 µM], COc1ccc(C=O)cc1COc1ccc2c(c1)OCO2 -4.28%, CCCNC(=O)c1ccc2c(c1)nc(C)n2-c1cccc(C)c1 7.13%, COc1ccc(NC(=O)c2ccccc2OCc2c(C)noc2C)cc1OC 2.52%, CCCCNS(=O)(=O)c1ccc2nc(-c3cccnc3)cc(C(=O)NC(C)CC)c2c1 (stereo not drawn) 6.52%, Cc1ccc(OCCOCCn2cnc3ccccc3c2=O)c([N+](=O)[O-])c1 3.84%, Cc1cc(C)c(NC(=O)CNC(=O)COC(=O)/C=C/c2cccs2)c(C)c1 -28.4% [at 5.6 µM], Cc1ccc(S(=O)(=O)NCc2ccccc2)cc1C(=O)NCC1CCCO1 (stereo not drawn) -6.65%, CCCCSc1nnc(-c2ccccc2N)c(=O)[nH]1 3.48%, CNC[C@@H]1OCCCC[C@@H](C)Oc2ccc(NS(=O)(=O)c3cccs3)cc2C(=O)N([C@H](C)CO)C[C@H]1C 12.2%, Cc1cc(F)ccc1S(=O)(=O)N1CCCOC1CNC(=O)C(=O)NCc1ccc2c(c1)OCO2 (stereo not drawn) -1.74%, Nn1c(SCc2ccccc2F)nnc1-c1cccnc1 -0.717%, CNC[C@H]1OCCCC[C@@H](C)Oc2ccc(NC(=O)C3CCCCC3)cc2C(=O)N([C@@H](C)CO)C[C@@H]1C 11.4%, O=C(C[C@H]1CC[C@@H]2[C@H](COC[C@@H](O)CN2C(=O)Cc2ccccc2)O1)NC1CCCC1 17.1% [at 10 µM], CO[C@@H]1CN(C)C(=O)c2ccc(NC(C)=O)cc2OC[C@H](C)N(Cc2cc(F)ccc2F)C[C@@H]1C -0.038%, CO[C@H]1CC[C@H]2CCN(C)C(=O)[C@@H](C)[C@H](OC)CN(C)C(=O)c3cc(C#N)ccc3OC[C@H]1O2 8.55%, COc1ccc(-c2cc(C(=O)NCc3ccco3)c3ccccc3n2)c(OC)c1 4.31%, COc1ccc(-n2ncc3c2CC(C)(C)CC3NC(=O)CCc2c(C)nn(C)c2C)cc1 (stereo not drawn) -0.643%, Cc1nn(C)cc1S(=O)(=O)Nc1ccc(C(F)(F)F)cc1 -0.107%, C[C@H]1CN([C@@H](C)CO)C(=O)c2cc(NC(=O)NC3CCCCC3)ccc2O[C@@H]1CN(C)Cc1ccc(C(=O)O)cc1 -1.93%, CCOc1cc(CNCc2ccccc2)ccc1OCc1ccc(Cl)cc1 -1.22%, CCOc1ccccc1N 0.398%, Cc1ccc(C(=O)N2CCN(c3ccc4c(c3)C3CC4CCN3C(=O)OCc3ccccc3)CC2)cc1 (stereo not drawn) -0.205%, CC(=O)Cc1cc2cc([N+](=O)[O-])ccc2oc1=O -1.55%, Cc1ccc(NC(=O)CCCCCN2C(=O)[C@@H]3Cc4ccccc4CN3C2=O)cc1 -0.003%, COC(=O)CCCC1=CC2=C(c3ccccc3)C(=O)C(C)(OC(=O)C3CCCC3)C(=O)C2=CN1Cc1ccc2c(c1)OCO2 (stereo not drawn) 5.52%, C[C@H](CO)N1C[C@H](C)[C@@H](CN(C)Cc2ccc(C(=O)Nc3ccccc3N)cc2)Oc2c(NC(=O)C3CCCCC3)cccc2C1=O 12.5%, Cn1cnc(S(=O)(=O)N2C[C@H](O)COC[C@@H]3O[C@H](CC(=O)NC4CCCC4)CC[C@H]32)c1 1.12%, Cc1ccc(C(=O)Nc2ccc(N3CCOCC3)cc2)cc1 -0.762%, CCc1nn2c(=O)cc(COc3ccc(NC(=O)c4ccco4)cc3)nc2s1 27.9%, CSc1cccc(NC(=O)C2CCN(S(=O)(=O)c3ccc4c(c3)NC(=O)CO4)CC2)c1 4.28%, CC(C)CC#Cc1ccc2c(c1)O[C@@H](CN(C)C(=O)Nc1ccccc1)[C@@H](C)CN([C@H](C)CO)S2(=O)=O 9.65%, COc1cc(/C=C2\SC(=S)N(NC(=O)c3ccccc3OC)C2=O)ccc1O 36%, CC1CC(C)CN(CCCNC(=O)c2cc3c(s2)-c2ccccc2OC3)C1 (stereo not drawn) -2.12%, CCOC(=O)C1(C)CCCN1C(=O)c1ccc(C(F)(F)F)nc1C (stereo not drawn) -3.53%, O=C(c1ccccc1F)N1CC(=O)N2[C@@H](CO)[C@H](c3ccc(C#Cc4ccccc4)cc3)[C@@H]2C1 5.02%, COC(=O)[C@]12CCCCC=C1N(Cc1ccc(Cl)cc1Cl)C(=O)[C@H](CC(=O)N1CCCC1)C2 -3.46%, O=S(=O)(Nc1ccc(N2CCCCC2)cc1)c1ccc(F)cc1 8.2%
